# Compound activity deposited in PubChem by The Scripps Research Institute Molecular Screening Center.
# MITF primary: blocks human microphthalmia-associated transcription factor; AlphaScreen MITF homodimerization, bead proximity signal; inhibition, % at 2.6 µM; 0.91% of 650,000 active; in the data active = inhibition above about 50%;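 also: 0% = vehicle wells with protein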
# Target sequence (O75030 whole entry, looked up): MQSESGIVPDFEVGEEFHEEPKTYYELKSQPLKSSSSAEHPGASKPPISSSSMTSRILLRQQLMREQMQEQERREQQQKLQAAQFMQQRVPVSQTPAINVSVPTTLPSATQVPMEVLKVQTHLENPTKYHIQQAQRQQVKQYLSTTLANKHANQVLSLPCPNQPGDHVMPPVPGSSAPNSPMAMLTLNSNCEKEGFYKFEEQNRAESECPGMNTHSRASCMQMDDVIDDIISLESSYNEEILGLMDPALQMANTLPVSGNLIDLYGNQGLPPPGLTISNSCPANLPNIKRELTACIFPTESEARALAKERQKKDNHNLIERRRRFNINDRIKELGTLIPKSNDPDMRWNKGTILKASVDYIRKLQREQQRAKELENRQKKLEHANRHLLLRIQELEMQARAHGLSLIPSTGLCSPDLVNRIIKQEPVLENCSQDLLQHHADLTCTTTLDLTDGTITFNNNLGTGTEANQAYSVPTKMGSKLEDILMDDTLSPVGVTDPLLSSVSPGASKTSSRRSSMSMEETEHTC
# GPR151 ag: human GPR151 activation | AID 1508602 | activation, % at 11.2 µM | PathHunter beta-arrestin GPR151 cells, luminescence | 1% of 650,000 active; in the data active = activation above about 4.9%;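 also: 0% = median of compound wells and 100% = cells with positive control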
# TEAD-YAP block: TEAD-YAP interaction inhibition; HEK-TIYL cells, TEAD-Gal4/YAP UAS-luciferase luminescence; inhibition, % at 9.12 µM; 1.4% of 640,000 active; AID 1259422; in the data active = inhibition above about 32%;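 also: 0% = median of test compound wells and 100% = reference inhibitor wells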
# FBW7 act: human FBW7 E3 ligase activation, primary screen. Q969H0. AlphaScreen FBW7–phospho-cyclin E peptide binding, activator screen. normalized activity (activation), % at 26.1 µM. 0.13% of 650,000 active; in the data active = normalized activity above about 1.9%;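 also: purified mutant Fbw7 with reduced substrate affinity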
# The depositor's hits bear a star. The list is not random: actives were taken first. Their share in the collection is about 3.5%.
SMILES,MITF primary,GPR151 ag,TEAD-YAP block,FBW7 act
O=C(NCCCN1CCOCC1)c1cccc(C(F)(F)F)c1,-19,1,12,0
COc1ccc(C2=NN(C(=O)c3cc(OC)c(OC)c(OC)c3)C(c3ccc(C)cc3)C2)cc1OC (stereo unspecified),3,-1,46*,0
O=C(CCl)NCCOc1ccc(Cl)cc1Cl,9,-1,41*,0
Cc1ccc(CN(CC(=O)O)Cc2cn(-c3ccccc3)nc2-c2cccs2)cc1,-5,1,60*,0
COc1ccc(-c2cc(C(F)(F)F)n3nc(C(=O)N4CCN(C)CC4)cc3n2)cc1OC,20,0,-1,0
N#C/C(=C\c1ccc(O)c(O)c1)C(=O)NCCCNC(=O)/C(C#N)=C/c1ccc(O)c(O)c1,96*,-1,1,0
C/C=C(\C)CN1CCc2c(C(=O)OC)c(OCc3ccc(F)cc3)cc(=O)n2CC1,0,1,-23,0
CC1CC(C)CN(S(=O)(=O)c2ccc(F)c(C(=O)Nc3ccc(Br)cc3F)c2)C1 (stereo unspecified),11,-2,7,0
COc1cccc(-n2nnnc2SCC(=O)N(C(C)C)C(C)C)c1,-1,1,10,0
COc1cc(S(=O)(=O)N2CCc3ccccc32)c(OC)cc1Cl,-3,1,45*,0
O=C(NCCCN1CCOCC1)c1ccc([N+](=O)[O-])cc1,-5,-1,6,0
NC(=O)c1sc2nc3c(c(-c4ccco4)c2c1N)CCCCC3,-11,0,40*,0
Cc1cc(NC(=O)C(C)NCCc2ccccc2)no1 (stereo unspecified),22,1,-1,0
CN1/C(=C/C=C(C#N)C#N)C=Cc2ccccc21,9,0,-9,0
COc1cc(Nc2cc(C)nc(NCc3ccc4c(c3)OCO4)n2)cc(OC)c1OC,16,4,43*,1
CCN(CC)c1ccc(-c2nc3cc(NC(=O)c4ccc(OC)c(OC)c4)ccc3o2)cc1,21,-1,-22,2.4*
Nc1ncc(Br)cc1S(=O)(=O)Nc1ccc(Cl)cc1,10,0,4,0
N=c1c2c(-c3ccccc3)c(-c3ccccc3)n(Cc3ccco3)c2ncn1CCO,15,-2,68*,0
O=c1ccn(C2OC(COc3ccc([N+](=O)[O-])cc3)C(O)C2O)c(=O)[nH]1 (stereo unspecified),7,0,1,0
COc1ccc(Cl)cc1C(=O)Nc1ccc2oc(-c3ccc(C(C)(C)C)cc3)nc2c1,8,0,38*,0
Cc1cc(=O)[nH]c(N/N=C/c2cc(C)c(/C=N/Nc3nc(C)cc(=O)[nH]3)cc2C)n1,2,0,-2,0
CC(C)(C)C1CCc2c(sc(NC(=O)c3ccccc3F)c2C(=O)O)C1 (stereo unspecified),8,-1,43*,1
COc1ccc(OC)c(CN2CCN(C(=O)c3c(OC)cccc3OC)CC2)c1,32,1,1,0
COc1ccccc1N1CCN(Cc2cc([N+](=O)[O-])c(O)c3ncccc23)CC1,28,-1,6,-1
COc1cc(Nc2nc(NCCc3ccc(O)cc3)c3ncn(-c4ccsc4)c3n2)cc(OC)c1OC,3,-1,36*,0
SMILES,MITF primary,GPR151 ag,TEAD-YAP block,FBW7 act
O=C(O)C1Nc2c(O)cccc2C2C=CCC12 (stereo unspecified),108*,2,-3,0
O=C(/C=C\Nc1ccc2c(c1)OCO2)c1cccc2ccccc12,1,2,-49,0
CCOc1ccc(C2NN=C(c3ccccc3)S2)cc1 (stereo unspecified),1,-6,71*,0
Cn1cc(CNc2nncc(-c3ccc(Cl)cc3)n2)cn1,6,1,1,0
O=C(CSc1nc2ccccc2c(=O)n1CCCN1CCCCC1)Nc1nccs1,5,1,42*,0
COc1cccc(CNCc2ccncc2)c1,2,-1,6,0
NC(=O)c1ccccc1NC(=O)Cc1cccs1,2,0,3,0
Oc1ccc(CCNc2nc(-c3ccc(N4CCOCC4)nc3)nc3c2ncn3-c2ccsc2)cc1,-10,0,65*,0
CCOc1ccc(-c2cn[nH]c2N)cc1,15,-1,48*,0
CCOc1ccc(C(C)NC(=O)c2ccc(F)cc2)cc1 (stereo unspecified),5,-1,0,0
COc1cccc(-c2ccc3nnc(SCC(=O)N4CCN(c5ccccc5)CC4)n3n2)c1,13,-1,33*,1
C=C1C[C@H](c2ccccc2)N(Cc2ccccc2)[C@@H](C(C)C)[C@H]1C,4,-2,-9,0
